The values below come from PubChem BioAssay (NCI).

SMILES strings stand for the structures. Compounds without any hit were thinned out: in the full panel of roughly 83,000, 20% have a hit.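 Percent growth is the endpoint: 0 to 100 indicates growth inhibition (40 means 60% inhibition), 0 means no net growth, and negative values indicate cell death.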 Values without a mark were called inactive. Activity calls are given as the source filed them. Rule for the calls: active = growth percent below 10; inactive = the rest.

Test systems include NCI-H23 lung; NCI-H226 lung; NCI-H322M lung; HOP-62 NSCLC; NCI-H460 lung; NCI-H522 lung; A549/ATCC NSCLC; 786-0 renal; COLO 205 colon; DU-145 prostate; K-562 leukemia; MALME-3M melanoma; MDA-MB-231 breast; RXF 393 renal; SF-268 CNS; SF-295 CNS; SF-539 CNS; UACC-257 melanoma; M14 melanoma; HOP-92 NSCLC.
Assay in all cases: NCI-60 one-dose screen, 48 h (100 = growth as untreated, 0 = no growth, -100 = all killed)
Holding throughout (settings): 10 µM unless noted

As for `CC(C)=CC(=O)N[C@@H]1CC2CCC3C(CC[C@@]4(C)C3CC[C@@H]4C(C)N(C)C)[C@@]2(C)C[C@@H]1O` (some centres not stated), the growth is 43.8% in the test with NCI-H23 lung; 89.1% with NCI-H226 lung; 104% in the test on NCI-H322M lung; 56.4% with HOP-62 NSCLC; 32.1% in the test on NCI-H460 lung; 83% in the test on NCI-H522 lung. The growth is 74.5% in the test with A549/ATCC NSCLC; 58.5% in the test with 786-0 renal; 14.8% in the test on COLO 205 colon; 74.1% in the test with DU-145 prostate; -17.1% (active) in the test on K-562 leukemia; 32.3% in the test with MALME-3M melanoma. The growth with MDA-MB-231 breast is 74.6%; in the test on RXF 393 renal, 20.6%; in the test on SF-268 CNS it was 32.3%; in the test on SF-295 CNS, 11.1%; with SF-539 CNS it was -19.5% (active); with UACC-257 melanoma it was 31.2%. For the same compound, the growth in the test with M14 melanoma was 47.3%.

`N#Cc1c(-c2cccc([N+](=O)[O-])c2)cc(-c2ccc(Nc3nc(Nc4ccc(F)cc4)nc(Nc4ccc(F)cc4)n3)cc2)nc1N`: the growth with NCI-H23 lung is 98.6%; in the test on NCI-H226 lung, 123%; with NCI-H322M lung, 97.9%; with HOP-62 NSCLC, 85.9%; with NCI-H460 lung, 146%; in the test on HOP-92 NSCLC, 55.4%. The growth is 104% in the test on NCI-H522 lung; 86% in the test with A549/ATCC NSCLC; 94.6% with 786-0 renal; 154% with DU-145 prostate; 80.3% with K-562 leukemia; 94.7% with MALME-3M melanoma. Further, the growth in the test on MDA-MB-231 breast was 91.9%; in the test with RXF 393 renal, -10.3% (active); with SF-268 CNS it was 164%; in the test on SF-295 CNS, 102%; in the test on SF-539 CNS it was 127%; in the test with UACC-257 melanoma, 107%. In the test on M14 melanoma, the growth was 110%.

`C/C(=N\O)C(=O)NCCCCCC(=O)Nc1ccccc1`: the growth with NCI-H23 lung was 99.2%; in the test on NCI-H226 lung it was 110%; in the test with NCI-H322M lung, 103%; in the test with HOP-62 NSCLC, 102%; in the test on NCI-H460 lung, 111%; with HOP-92 NSCLC, 94.4%. Further, the growth is 91.1% in the test with NCI-H522 lung; 97% with A549/ATCC NSCLC; 94.4% in the test on 786-0 renal; 114% in the test with DU-145 prostate; 99.7% in the test with K-562 leukemia; 98.9% with MALME-3M melanoma. For the same compound, the growth with MDA-MB-231 breast was 100%; with RXF 393 renal it was 121%; in the test on SF-268 CNS, 100%; in the test on SF-295 CNS it was 101%; in the test with SF-539 CNS, 107%; with UACC-257 melanoma it was 98.6%. In addition, in the test on M14 melanoma, the growth was 107%.

Turning to `CCCCCCCCn1ccc2cc(NC(=O)Cn3cc(CN4CCC(C)CC4)nn3)ccc21`, the growth with NCI-H23 lung was 79.4%; in the test on NCI-H226 lung, 69.9%; with NCI-H322M lung it was 28.6%; in the test on HOP-62 NSCLC, 72.4%; in the test on NCI-H460 lung, -70.2% (active); in the test with HOP-92 NSCLC, 21.8%. In addition, the growth is 18.7% in the test on NCI-H522 lung; 21.1% with A549/ATCC NSCLC; 0.91% (active) in the test on 786-0 renal; 42.3% in the test on DU-145 prostate; -25.6% (active) with K-562 leukemia; -70.5% (active) in the test with MALME-3M melanoma. In addition, the growth in the test with MDA-MB-231 breast is 9.71% (active); in the test on RXF 393 renal, 24.8%; in the test on SF-268 CNS, 32.8%; with SF-295 CNS it was -74.3% (active); in the test with SF-539 CNS, 11.5%; with UACC-257 melanoma, -35.8% (active). In the test on M14 melanoma, the growth was -65.2% (active).

For the compound `COC(=O)/C(CCC=C(C)C)=C1\[C@@H](OC(C)=O)C[C@@]2(C)[C@H]1CC(=O)[C@H]1[C@@]3(C)CCC(N4CCCC4)[C@@H](C)[C@@H]3CC[C@@]12C` (some centres not stated), the growth in the test with NCI-H23 lung is 91.5%; with NCI-H226 lung, 113%; in the test with NCI-H322M lung, 99.6%; in the test with HOP-62 NSCLC it was 102%; with NCI-H460 lung, 101%; in the test on HOP-92 NSCLC, 77.2%. In addition, the growth in the test on NCI-H522 lung was 102%; with A549/ATCC NSCLC it was 104%; in the test on 786-0 renal it was 93.1%; with DU-145 prostate it was 101%; with K-562 leukemia, 12.5%; in the test with MALME-3M melanoma it was 100%. Moreover, the growth is 130% in the test on MDA-MB-231 breast; 98.3% in the test on RXF 393 renal; 97.6% in the test with SF-268 CNS; 98.3% with SF-295 CNS; 102% with SF-539 CNS; 110% in the test with UACC-257 melanoma. In the test on M14 melanoma, the growth is 93.1%.

Consider `O=C(Nc1nc(C(=O)N2CCN(C(c3ccccc3)c3ccccc3)CC2)cs1)c1ccc(NC2CCCCC2)c([N+](=O)[O-])c1`, for which the growth in the test on NCI-H23 lung is 77.2%; with NCI-H226 lung it was 60.1%; with NCI-H322M lung, 91.6%; with HOP-62 NSCLC, 90.9%; in the test on NCI-H460 lung, 99.6%; in the test with HOP-92 NSCLC, 63.7%. Moreover, the growth is 67.3% with NCI-H522 lung; 93.2% in the test with A549/ATCC NSCLC; 87.7% in the test with 786-0 renal; 98.9% in the test on DU-145 prostate; 83.9% in the test on K-562 leukemia; 89.4% with MALME-3M melanoma. Moreover, the growth is 70.5% in the test with MDA-MB-231 breast; 85% in the test with RXF 393 renal; 86.3% with SF-268 CNS; 69.9% in the test on SF-295 CNS; 93.3% in the test with SF-539 CNS; 89.4% with UACC-257 melanoma. Moreover, in the test with M14 melanoma, the growth was 77.8%.

For `CC(O)c1ncc(/C=C2\SC(=S)N(Cc3ccccc3)C2=O)s1` (configuration not stated), the growth in the test on NCI-H23 lung is 103%; in the test with NCI-H226 lung it was 97.2%; in the test with NCI-H322M lung, 100%; in the test with HOP-62 NSCLC, 104%; in the test on NCI-H460 lung, 104%; in the test with NCI-H522 lung it was 5.34% (active). Also, the growth in the test with A549/ATCC NSCLC is 105%; in the test on 786-0 renal, 87.3%; in the test on COLO 205 colon it was 96.2%; in the test on DU-145 prostate, 89.2%; in the test with K-562 leukemia, 87.9%; with MALME-3M melanoma, 93.2%. The growth is 94% in the test with MDA-MB-231 breast; 102% in the test on RXF 393 renal; 89.8% in the test on SF-268 CNS; 102% in the test with SF-295 CNS; 85% with SF-539 CNS; 96.2% in the test on UACC-257 melanoma. Moreover, the growth with M14 melanoma was 93.8%.

Turning to `CCSC1=CC(=O)c2ccccc2C1=O`, the growth with NCI-H23 lung was 85.9%; in the test on NCI-H226 lung, 88.4%; with NCI-H322M lung it was 94.6%; with HOP-62 NSCLC, 76.8%; with NCI-H460 lung it was 112%; with HOP-92 NSCLC, -2.5% (active). Moreover, the growth is -20.9% (active) in the test on NCI-H522 lung; 93.2% in the test with A549/ATCC NSCLC; 111% with 786-0 renal; 95.1% with DU-145 prostate; 2.73% (active) in the test with K-562 leukemia; 14% in the test on MALME-3M melanoma. The growth is 3.95% (active) with MDA-MB-231 breast; 42.8% with RXF 393 renal; 76.5% with SF-268 CNS; 97.2% in the test with SF-295 CNS; 106% with SF-539 CNS; 83.1% in the test on UACC-257 melanoma. Also, the growth in the test on M14 melanoma was 84.1%.
